Measurements reported in PubChem BioAssay AID624297 (National Center for Advancing Translational Sciences (NCATS), 2012).
Among all 340,000 compounds or so, about 6,200 (1.8%) were called active. Entries that show only a call come without a potency. Another 10% or so got no clear call; they are omitted. For the sample, actives were picked, then their nearest neighbours and some compounds at random. A number with no mark means an inactive call. The call rests on the fitted dose curve; in most records, active means well fitted activation curve with a large enough effect; inconclusive means small, poorly fitted or top-dose-only effect; inactive means no such curve, though single readings can be large or run the other way.

assay: A quantitative high throughput screen for small molecules that induce DNA re-replication in SW480 colon adenocarcinoma cells.; further: nearly all actives have a fitted effect of over 55% in size; details: Hoechst DNA content imaging, 48 h; series mostly up to 46.1 µM
Method in brief: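 Quantitative HTS format with DMSO vehicle controls; 48 hr drug incubation at 37 C, then 40 min Hoechst staining and scanning imager measurement at 405 nm excitation.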
Potency means the concentration at half of the fitted maximal effect.

SMILES | Potency | re-replication activation
Cc1ccc(NC(=O)COC(=O)C2CC2)cc1S(=O)(=O)N1CCOCC1 | inactive | 
CNC(=S)NNC(=O)c1oc2nc(-c3ccccc3)cc(-c3ccco3)c2c1N | 14.6 µM (active) | 
Cc1ccc(-c2csc(C(C#N)=C(O)CN3CCN(C(=O)c4ccco4)CC3)n2)cc1 | inactive | 
CCOC(=O)c1c(S(=O)(=O)Nc2cccc(Cl)c2)c(C)n(C)c1C | 8.2 µM (active) | 
FC(F)(F)c1ccc(-c2cccc3c2C2CC3CCN2Cc2ccccc2)cc1 (centres undefined) | inactive | 
COc1ccc(C2/C(=C(/O)c3ccc4c(c3)CC(C)O4)C(=O)C(=O)N2Cc2ccncc2)cc1 (centres undefined) | inactive | 
CCC(=O)Nc1sc(C(=O)Nc2ccccc2)c(C)c1C(=O)OC | 20.6 µM (active) | 
O=C(NOCc1ccccc1)c1cccc([N+](=O)[O-])c1 | inactive | 
CCOC(=O)c1cnc2sccn2c1=O | 14.6 µM (active) | 
CC[C@]1(c2ccccc2OC)C(=O)N(C(=O)OC)N1C(=O)OC | 23.1 µM (active) | 
O=C(CN1CCN(c2ccccc2O)CC1)NC(=O)NCc1ccccc1 | inactive | 
NC(=O)C1CCN(C(=O)c2cc(S(=O)(=O)N3CCN(c4ccccc4)CC3)ccc2Cl)CC1 | inactive | 
O=C(N/N=C/c1cc2c(cc1Br)OCO2)C1COc2ccccc2O1 (centres undefined) | inactive | 
O=C(Nc1ccc2nc3n(c(=O)c2c1)CCCC3)c1ccc(Cl)nc1 | inactive | 
Cc1cc(-c2n[nH]c(=S)n2/N=C/C(Br)=C/c2ccccc2)n[nH]1 | 6.51 µM (active) | 
Cc1ccc(C2=N/C(=C\c3ccc(OS(=O)(=O)c4ccc(C)cc4)cc3)C(=O)O2)cc1 | inactive | 
Nn1c(SCC(=O)Nc2ccc3c(c2)CCC3)nnc1C1CC1 | inactive | 
CC(CN1CCC(n2nccc2NC(=O)C2CCCC2)CC1)c1ccccc1 (centres undefined) | inactive | 
CC(=O)CSc1nc(CCc2ccccc2)c(C#N)c(=O)[nH]1 |  | 4.33% [at 1.84 µM]
CN1CCN(S(=O)(=O)c2ccc(NC(=S)NC(=O)C3CC3)cc2)CC1 | inactive | 

SMILES | Potency | re-replication activation
COc1cc(NC(=O)c2[nH]cnc2C(N)=O)cc(C(=O)Nc2cccc(C(F)(F)F)c2)c1 | inactive | 
COc1ccc(Br)cc1/C=N/Nc1ccc(S(=O)(=O)Nc2ccccc2C(=O)O)cc1[N+](=O)[O-] | inactive | 
c1ccc2sc(NN=C3CCCC3)nc2c1 | inactive | 
O=c1oc2ccccc2cc1-c1cn(-c2ccccc2)c(=S)[nH]1 | 9.2 µM (active) | 
Nc1ccc2c(c1)C(=Cc1cccnc1)c1ccccc1-2 | inactive | 
C[C@]12CC[C@H](O)CC1=CCC1C2CC[C@@]2(C)C1CC[C@@H]2NC(=O)CCC(=O)O (some centres undefined) | inactive | 
CCN(CC)C(=O)c1sc2nc(-c3ccccc3)ccc2c1N | 20.6 µM (active) | 
CCC(C)c1ccc(NC(=O)COC(=O)C2CCCC2)cc1 (centres undefined) | inactive | 
COc1ccccc1NC(=O)C1=C(C)Nc2nc3ccccc3n2C1c1cccs1 (centres undefined) | 4.11 µM (active) | 
CCOc1ccc(-c2cc(C(=O)N/N=C/c3ccc(O)cc3)c3ccccc3n2)cc1 | 18.4 µM (active) | 
CCN1CCN(C(=O)CSc2ccc(C)cc2)CC1 | inactive | 
CCn1c(C(O)c2cc(OC)ccc2OC)nc2ccccc21 (centres undefined) | inactive | 
COc1ccc(-c2c(-c3ccc(OC)cc3O)nc(C)nc2C(F)(F)F)cc1 | inactive | 
COc1ccc(S(=O)(=O)N(CC(=O)N/N=C/c2ccccc2C(=O)O)c2ccccc2OC)cc1 | inactive | 
COc1ccccc1N1CCN(C(=O)c2ccc(Cl)c(S(=O)(=O)N3CCCC3)c2)CC1 | inactive | 
Cc1ccc(S(=O)(=O)N2CCN(C(=O)c3cc(S(=O)(=O)N4CCOCC4)ccc3F)CC2)cc1 | inactive | 
O=C(CSc1cccc[n+]1[O-])c1ccc(Cl)cc1 | inactive | 
CCOC(=O)[C@@H]1[C@H]2COc3ccc(Br)cc3[C@H]2N2C(=O)N(c3ccc(C)cc3)C(=O)[C@@]12C | inactive | 
CCCCCCOc1ccc(OC(=O)c2cccnc2)cc1 | 8.2 µM (active) | 
COC(=O)C1CCN(C(=O)COC(=O)c2cc(S(=O)(=O)N3CCOCC3)ccc2C)CC1 | inactive | 

SMILES | Potency | re-replication activation
NC(=O)C1(Nc2ccc([N+](=O)[O-])cc2)CCCC1 | inactive | 
COc1ccccc1NC(=O)C1CCCN1S(=O)(=O)c1ccc(Cl)cc1 (centres undefined) | inactive | 
Cn1c(NC(=O)c2ccccc2)nc2ccccc21 | inactive | 
COc1cc(CN2CCC(n3nccc3NC(=O)CCCc3ccccc3)CC2)ccc1O | inactive | 
CNC(=S)NNC(=O)c1sccc1OCc1ccccc1 | inactive | 
O=C(COc1ccccc1F)Nc1nc(-c2ccccn2)cs1 | inactive | 
Cc1ccccc1-c1nc(C#N)c(NCc2ccco2)o1 | inactive | 
Cc1ccc(S(=O)(=O)N2CCC(C(=O)N3CCCCCCC3)CC2)cc1 | inactive | 
O=S1(=O)CCOC[C@H](Cc2ccccc2)N1Cc1ccccc1Br | inactive | 
CC1(C)CC(=O)C=C(Nc2ccccc2)C1 | inactive | 
CCOc1ccccc1NC(=O)CCc1ccc(C)o1 | inactive | 
COCc1cc(C)nc2sc(C(=O)NC3CCCCC3)c(N)c12 | inactive | 
COC(=O)[C@]1(C)N[C@H](CN(C)C(=O)c2ccc(C(C)(C)C)cc2)[C@@H]2C(=O)N(C)C(=O)[C@@H]21 | inactive | 
CCCCNCCS(=O)(=O)NCc1ccccc1 | inactive | 
CCN(C[C@H]1N[C@@](Cc2ccccc2)(C(=O)OC)[C@H]2C(=O)N(Cc3ccccc3)C(=O)[C@@H]12)C(=O)c1ccc(C)cc1 | inactive | 
CC(=O)Nc1ccc(NC(=O)COc2ncnc3ccccc23)cc1 | inactive | 
CC1CCCCC1NC(=O)/C(C#N)=C/C=C/c1ccccc1[N+](=O)[O-] (centres undefined) | 6.51 µM (active) | 
COc1cccc(C(=O)NC(=O)Nc2nc(C)cc(C(F)(F)F)n2)c1 | inactive | 
Cc1cc(-c2ccc(C)c(S(=O)(=O)NC(C)Cc3ccco3)c2)on1 (centres undefined) | inactive | 
